# Data reported in the supplement of paper PMC8728848.
# Only a selection was taken, and the strongest signals are over-represented in it overall.
# Key:
# Assay in all cases: glycan array binding signal (z-score within array); higher = stronger binding
# Details in all cases: glycan notation: IUPAC condensed, linker removed
# [1] = target: Fuc(a1-2)Gal
# Summary of the method: (§1)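 Glycan array data were curated from 3228 arrays in the Consortium for Functional Glycomics database and kept only where the protein sequence was available. Glycan names were converted to IUPAC-condensed notation, and columns mapping to the same glycan were averaged. The binding signal is a within-array Z-score, averaged across arrays of the same protein sequence at different concentrations or buffers and across linkers. Negative Z-scores can be read as non-binding.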
# [2] = target: Fuc(a1-2)Gal(b1-4)GlcNAc(b1-3)GalNAc
# Summary of the method: as §1
# [3] = target: Fuc(a1-2)Gal(b1-4)[Fuc(a1-3)]GlcNAc
# Summary of the method: as §1
# [4] = target: Fuc(a1-2)[Gal(a1-3)]Gal(b1-3)GlcNAc(b1-6)GalNAc
# Summary of the method: as §1
# [5] = target: Fuc(a1-2)[GalNAc(a1-3)]Gal(b1-3)GlcNAc(b1-2)Man(a1-3)[Fuc(a1-2)[GalNAc(a1-3)]Gal(b1-3)GlcNAc(b1-2)Man(a1-6)]Man(b1-4)GlcNAc(b1-4)GlcNAc
# Summary of the method: as §1
# [6] = target: Fuc(a1-2)[GalNAc(a1-3)]Gal(b1-4)GlcNAc(b1-2)Man(a1-3)[Fuc(a1-2)[GalNAc(a1-3)]Gal(b1-4)GlcNAc(b1-2)Man(a1-6)]Man(b1-4)GlcNAc(b1-4)GlcNAc
# Summary of the method: as §1
# [7] = target: Fuc(a1-2)[GalNAc(a1-3)]Gal(b1-4)GlcNAc(b1-3)Gal(b1-4)GlcNAc(b1-3)Gal(b1-4)GlcNAc
# Summary of the method: as §1
# [8] = target: Fuc(a1-2)[GalNAc(a1-3)]Gal(b1-4)[Fuc(a1-3)]GlcNAc
# Summary of the method: as §1
# [9] = target: Fuc(a1-3)GlcNAc
# Summary of the method: as §1
# [10] = target: Fuc(a1-3)[Gal(b1-4)]GlcNAc(b1-3)GalNAc
# Summary of the method: as §1
# [11] = target: Fuc(a1-3)[Gal3S(b1-4)]GlcNAc
# Summary of the method: as §1
# [12] = target: Fuc(a1-3)[GalNAc(b1-4)]GlcNAc
# Summary of the method: as §1
# [13] = target: Gal(a1-3)Gal(b1-3)GlcNAc(b1-3)GalNAc
# Summary of the method: as §1
# [14] = target: Gal(a1-3)[Gal(a1-4)]Gal(b1-4)GlcNAc
# Summary of the method: as §1
# [15] = target: Gal(b1-3)Gal
# Summary of the method: as §1
# [16] = target: Gal(b1-3)GlcNAc(b1-2)Man
# Summary of the method: as §1
# [17] = target: Gal(b1-3)GlcNAc(b1-2)Man(a1-3)[Gal(b1-3)GlcNAc(b1-2)Man(a1-6)]Man(b1-4)GlcNAc(b1-4)GlcNAc
# Summary of the method: as §1
# [18] = target: Gal(b1-3)GlcNAc(b1-3)Gal(b1-3)GlcNAc
# Summary of the method: as §1
# [19] = target: Gal(b1-3)[Fuc(a1-4)]GlcNAc(b1-3)Gal(b1-3)[Fuc(a1-4)]GlcNAc
# Summary of the method: as §1
# [20] = target: Gal(b1-4)GlcNAc(b1-2)Man(a1-3)[Gal(b1-4)GlcNAc(b1-2)Man(a1-6)]Man(b1-4)GlcNAc(b1-4)GlcNAc
# Summary of the method: as §1
# [21] = target: Gal(b1-4)GlcNAc(b1-2)[Gal(b1-4)GlcNAc(b1-6)]Man(a1-6)[Gal(b1-4)GlcNAc(b1-2)Man(a1-3)]Man(b1-4)GlcNAc(b1-4)[Fuc(a1-6)]GlcNAc
# Summary of the method: as §1
# [22] = target: Gal(b1-4)GlcNAc(b1-3)Gal(b1-4)GlcNAc
# Summary of the method: as §1
# [23] = target: Gal(b1-4)GlcNAc(b1-3)Gal(b1-4)GlcNAc(b1-3)Gal(b1-4)GlcNAc
# Summary of the method: as §1
# [24] = target: Gal(b1-4)GlcNAc(b1-3)Gal(b1-4)GlcNAc(b1-3)Gal(b1-4)GlcNAc(b1-2)[Gal(b1-4)GlcNAc(b1-3)Gal(b1-4)GlcNAc(b1-3)Gal(b1-4)GlcNAc(b1-6)]Man(a1-6)[Gal(b1-4)GlcNAc(b1-3)Gal(b1-4)GlcNAc(b1-3)Gal(b1-4)GlcNAc(b1-2)Man(a1-3)]Man(b1-4)GlcNAc(b1-4)[Fuc(a1-6)]GlcNAc
# Summary of the method: as §1
# [25] = target: Gal(b1-4)GlcNAc(b1-3)Gal(b1-4)GlcNAc(b1-3)Gal(b1-4)GlcNAc(b1-3)Gal(b1-4)GlcNAc(b1-3)Gal(b1-4)GlcNAc(b1-2)Man(a1-3)[Gal(b1-4)GlcNAc(b1-3)Gal(b1-4)GlcNAc(b1-3)Gal(b1-4)GlcNAc(b1-3)Gal(b1-4)GlcNAc(b1-3)Gal(b1-4)GlcNAc(b1-2)Man(a1-6)]Man(b1-4)GlcNAc(b1-4)GlcNAc
# Summary of the method: as §1
# [26] = target: Gal(b1-4)GlcNAc(b1-3)[Gal(b1-4)GlcNAc(b1-6)]Gal(b1-4)GlcNAc
# Summary of the method: as §1
# [27] = target: Gal(b1-4)GlcNAc6P
# Summary of the method: as §1
# [28] = target: Gal(b1-6)Gal
# Summary of the method: as §1
# [29] = target: Gal6S(b1-3)GlcNAc
# Summary of the method: as §1
# [30] = target: Gal6S(b1-3)GlcNAc6S
# Summary of the method: as §1
# [31] = target: Glc(a1-6)Glc(a1-6)Glc
# Summary of the method: as §1
# [32] = target: GlcA(b1-6)Gal
# Summary of the method: as §1
# [33] = target: GlcA3S(b1-3)Gal(b1-4)GlcNAc(b1-2)Man
# Summary of the method: as §1
# [34] = target: GlcNAc(b1-2)Man(a1-3)[GlcNAc(b1-2)Man(a1-6)]Man(b1-4)GlcNAc(b1-4)[Fuc(a1-6)]GlcNAc
# Summary of the method: as §1
# [35] = target: GlcNAc(b1-2)[GlcNAc(b1-4)]Man(a1-3)[GlcNAc(b1-2)Man(a1-6)]Man(b1-4)GlcNAc(b1-4)GlcNAc
# Summary of the method: as §1
# [36] = target: GlcNAc(b1-3)[GlcNAc(b1-6)]Gal(b1-4)GlcNAc
# Summary of the method: as §1
# [37] = target: GlcNAc(b1-3)[GlcNAc(b1-6)]GalNAc
# Summary of the method: as §1
# [38] = target: GlcNAc(b1-6)GalNAc
# Summary of the method: as §1
# [39] = target: Neu5Ac(a2-3)Gal(b1-3)GalNAc(b1-3)Gal(a1-4)Gal(b1-4)Glc
# Summary of the method: as §1
# [40] = target: Neu5Ac(a2-3)Gal(b1-3)GlcNAc(b1-2)Man
# Summary of the method: as §1
# [41] = target: Neu5Ac(a2-3)Gal(b1-4)GlcNAc(b1-2)Man(a1-3)[Neu5Ac(a2-6)Gal(b1-4)GlcNAc(b1-2)Man(a1-6)]Man(b1-4)GlcNAc(b1-4)GlcNAc
# Summary of the method: as §1
# [42] = target: Neu5Ac(a2-3)Gal(b1-4)GlcNAc(b1-2)[Neu5Ac(a2-3)Gal(b1-4)GlcNAc(b1-4)]Man(a1-3)[GlcNAc(b1-4)][Neu5Ac(a2-3)Gal(b1-4)GlcNAc(b1-2)[Neu5Ac(a2-3)Gal(b1-4)GlcNAc(b1-6)]Man(a1-6)]Man(b1-4)GlcNAc(b1-4)GlcNAc
# Summary of the method: as §1
# [43] = target: Neu5Ac(a2-3)Gal(b1-4)GlcNAc(b1-2)[Neu5Ac(a2-3)Gal(b1-4)GlcNAc(b1-4)]Man(a1-3)[GlcNAc(b1-4)][Neu5Ac(a2-3)Gal(b1-4)GlcNAc(b1-4)Man(a1-6)]Man(b1-4)GlcNAc(b1-4)GlcNAc
# Summary of the method: as §1
# [44] = target: Neu5Ac(a2-3)Gal(b1-4)GlcNAc(b1-3)Gal(b1-4)[Fuc(a1-3)]GlcNAc
# Summary of the method: as §1
# [45] = target: Neu5Ac(a2-6)Gal(b1-4)GlcNAc(b1-3)Gal(b1-3)GlcNAc
# Summary of the method: as §1
# [46] = target: Neu5Ac(a2-6)Gal(b1-4)GlcNAc(b1-3)Gal(b1-4)GlcNAc(b1-2)Man(a1-3)[Neu5Ac(a2-6)Gal(b1-4)GlcNAc(b1-3)Gal(b1-4)GlcNAc(b1-2)Man(a1-6)]GalNAc
# Summary of the method: as §1
# [47] = target: Neu5Ac(a2-6)Gal(b1-4)GlcNAc(b1-3)Gal(b1-4)GlcNAc(b1-6)[Gal(b1-3)]GalNAc
# Summary of the method: as §1
# [48] = target: Neu5Ac(a2-6)Gal(b1-4)GlcNAc(b1-3)[Neu5Ac(a2-6)Gal(b1-4)GlcNAc(b1-6)]GalNAc
# Summary of the method: as §1
# [49] = target: Neu5Ac(a2-6)Gal(b1-4)GlcNAc(b1-6)[Gal(b1-3)]GalNAc
# Summary of the method: as §1
# [50] = target: Neu5Ac(a2-8)Neu5Ac(a2-3)[GalNAc(b1-4)]Gal(b1-4)Glc
# Summary of the method: as §1
# [51] = target: Neu5Ac(b2-6)Gal(b1-4)GlcNAc
# Summary of the method: as §1
binder,measurement,setting,value
Clec18A (Homo sapiens) (protein) PFHTCDLRIDGDCFMVSSEADTYYRARMKCQRKGGVLAQIKRQKVQDILAFYLGRLETTNEVIDSDFETRNFWIGLTYKTAKDSFRWATGEHQAFTSFAFGQPDNHGFGNCVELQASAAFNWNDQRCKTRNRYICQ,glycan array binding signal (z-score),[1],-0.536
same,glycan array binding signal (z-score),[2],-0.366
same,glycan array binding signal (z-score),[3],-0.32
same,glycan array binding signal (z-score),[4],1.74
same,glycan array binding signal (z-score),[5],-0.538
same,glycan array binding signal (z-score),[6],4.62
same,glycan array binding signal (z-score),[7],-0.814
same,glycan array binding signal (z-score),[8],-0.083
same,glycan array binding signal (z-score),[9],-0.783
same,glycan array binding signal (z-score),[10],-0.458
same,glycan array binding signal (z-score),[11],0.178
same,glycan array binding signal (z-score),[12],0.38
same,glycan array binding signal (z-score),[13],-0.324
same,glycan array binding signal (z-score),[14],2.29
same,glycan array binding signal (z-score),[15],-0.801
same,glycan array binding signal (z-score),[16],-0.886
same,glycan array binding signal (z-score),[17],0.56
same,glycan array binding signal (z-score),[18],4.51
same,glycan array binding signal (z-score),[19],0.734
same,glycan array binding signal (z-score),[20],1.15
same,glycan array binding signal (z-score),[21],3.1
same,glycan array binding signal (z-score),[22],3.23
same,glycan array binding signal (z-score),[23],0.45
same,glycan array binding signal (z-score),[24],3.83
same,glycan array binding signal (z-score),[25],0.263
same,glycan array binding signal (z-score),[26],0.596
same,glycan array binding signal (z-score),[27],0.093
same,glycan array binding signal (z-score),[28],3
same,glycan array binding signal (z-score),[29],3.79
same,glycan array binding signal (z-score),[30],-0.347
same,glycan array binding signal (z-score),[31],-0.771
same,glycan array binding signal (z-score),[32],8.1
same,glycan array binding signal (z-score),[33],-0.619
same,glycan array binding signal (z-score),[34],-0.289
same,glycan array binding signal (z-score),[35],-0.935
same,glycan array binding signal (z-score),[36],-0.673
same,glycan array binding signal (z-score),[37],-0.327
same,glycan array binding signal (z-score),[38],0.314
same,glycan array binding signal (z-score),[39],2.87
same,glycan array binding signal (z-score),[40],1.04
same,glycan array binding signal (z-score),[41],-0.398
same,glycan array binding signal (z-score),[42],-0.652
same,glycan array binding signal (z-score),[43],-0.566
same,glycan array binding signal (z-score),[44],-0.342
same,glycan array binding signal (z-score),[45],-0.391
same,glycan array binding signal (z-score),[46],-0.045
same,glycan array binding signal (z-score),[47],0.884
same,glycan array binding signal (z-score),[48],3.01
same,glycan array binding signal (z-score),[49],1.17
same,glycan array binding signal (z-score),[50],4.6
same,glycan array binding signal (z-score),[51],0.965
